# High-throughput results deposited in PubChem BioAssay by National Center for Advancing Translational Sciences (NCATS).
# Cruzain inh Det = qHTS Assay for Promiscuous and Specific Inhibitors of Cruzain (with detergent) | Cruzipain (Trypanosoma cruzi), P25779 | purified cruzain, Z-FR-AMC fluorescence, 0.01% Triton | Potency, µM, for inactives: max response, negative = inhibition, most hits filed as inhibitors | actives 0.43% (n = 200,000);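 note: plate controls were neutral wells for no effect and buffer without enzyme for full effect; nearly all actives have a fitted effect of over 40% in size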
# Target sequence (P25779 123-467 limits assumed): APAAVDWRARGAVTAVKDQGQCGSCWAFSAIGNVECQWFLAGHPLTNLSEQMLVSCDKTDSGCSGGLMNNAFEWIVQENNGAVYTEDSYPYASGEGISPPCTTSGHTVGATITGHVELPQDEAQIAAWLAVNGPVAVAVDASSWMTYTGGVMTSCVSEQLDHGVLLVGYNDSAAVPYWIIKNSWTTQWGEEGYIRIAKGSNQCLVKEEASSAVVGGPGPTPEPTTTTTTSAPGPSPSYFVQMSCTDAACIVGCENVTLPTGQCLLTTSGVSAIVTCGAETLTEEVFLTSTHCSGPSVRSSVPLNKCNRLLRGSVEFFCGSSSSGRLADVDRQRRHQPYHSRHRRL
#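 Cruzain (1.5 nM) preincubated 15 min at RT with compound in 100 mM sodium acetate pH 5.5, 5 mM DTT, 0.01% Triton X-100. Reaction started with 2 uM Z-FR-AMC; AMC fluorescence (ex 360/em 450 nm) change over 60 s gave rate.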
# Cruzain noTriton = qHTS Assay for Promiscuous and Specific Inhibitors of Cruzain (without detergent) | Cruzipain (Trypanosoma cruzi), P25779 | purified cruzain, Z-FR-AMC fluorescence, no detergent | Potency, µM, inactives show max response, negative = inhibition, usual class: inhibitors | actives 2.3% (n = 200,000);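 note: plate controls were enzyme without inhibitor for no effect and buffer without enzyme for full effect; nearly all actives have a fitted effect of over 40% in size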
#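 Purified cruzain at 1.5 nM, pre-incubated 15 min with compound at room temperature in 100 mM sodium acetate pH 5.5, 5 mM DTT, 0.00005% Triton X-100. Reaction started with 2 uM Z-FR-AMC; AMC fluorescence increase over 60 s gives rate.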
# Numbers without * were called inactive; ? = inconclusive. Rows were chosen to be rich in hits. Some 2.5% of all compounds tested hit in one or more screens of this group. Calls come from the whole dose curve; as a rule, active = well fitted curve in the direction sought with a large enough effect; inconclusive = small, poorly fitted or top-dose-only effect, or another doubt; inactive = no such curve, though single readings can be large; an effect the other way counts as inactive or inconclusive. Potency is the fitted concentration of half-maximal effect.
SMILES,Cruzain inh Det,Cruzain noTriton
CCc1cc(=O)oc2c(CN3CCCC3)c(O)c(Cl)cc12,28µM*,?
CCOc1ccc(CNCc2c(C(=O)O)c(C)n(Cc3ccc(F)cc3Cl)c2C)cc1,0%,-7%
COc1ccc(NS(=O)(=O)c2ccc(NC(=S)NC(=O)/C=C/c3ccccc3)cc2)nn1,-13%,32µM*
CCCNC(=O)CSc1nc2nc(C)c(Cc3ccccc3Cl)c(C)n2n1,-2%,-3%
Cc1cc(C)c2oc(-c3ccc(C)c(NC(=O)/C=C/c4ccco4)c3)nc2c1,-6%,3%
N#C/C(=C\C1=C(N2CCOCC2)C(=C\c2ccc(Cl)cc2)/CC1)C(=O)Nc1ccccc1F,-8%,10µM*
COc1ccc(Cl)cc1-c1nc(-c2ccc(Br)o2)no1,10%,7.9µM*
Cc1ccc(NC(=O)c2nnn(CC(=O)Nc3ccccc3)c2N)cc1C,6%,?
Cc1ccc(-n2c(=O)[nH]c3cc(C(=O)NCCc4ccccc4)ccc3c2=O)cc1,-1%,16µM*
COc1cc(NS(=O)(=O)c2ccc(C)cc2C)cc(OC)c1OC,2%,1%
C=CCNc1ncnc2c1[nH]c1ccc(Cl)cc12,?,13µM*
Cc1c(Cl)cccc1NC(=O)Cn1cc(C(=O)C2CCCCC2)c2ccccc21,-3%,?
Cc1cc2nc(-c3ccc(SCC(=O)Nc4ccc5c(c4)OCCO5)nc3)[nH]c2cc1C,-5%,16µM*
CC(=O)Nc1ccc(NC(=O)CC(C)n2ccc(C)n2)cc1 (stereo not given),0%,-5%
CCOc1ccc(-c2cc(CCCC(=O)NCCc3ccc(Cl)cc3)no2)cc1,-1%,2%
COC(=O)NC(/C=C/c1ccccc1)C(C(C)=O)C(=O)OC (stereo not given),3%,-2%
Clc1ccc(-c2noc3ncnc(N4CCCCC4)c23)cc1,-4%,0%
COc1ccc(OC)c(C2C(C(=O)Nc3ccc(C)cc3C)=C(C)Nc3c(C(=O)Nc4ccc(F)cc4)cnn32)c1 (stereo not given),-6%,?
CC(C)[C@H](NC(=O)OCc1ccccc1)C(=O)OCC(=O)Nc1c(F)cccc1F,14µM*,?
C=Cc1ccc(Cn2c(=O)cc(C)c3c(C)nn(-c4ccccc4)c32)cc1,0%,-12%
CCn1c(-c2cc(-c3cccc(OC)c3)nc3ccccc23)n[nH]c1=S,-13%,5%
N=C1/C(=C\c2ccc(-c3cc(Cl)cc(Cl)c3)o2)C(=O)N=C2SC=C(c3ccccc3)N12,-4%,2.5µM*
CCc1ccc(CNC(=O)c2ccc3nc(SCc4ccc(F)cc4)n(C)c3c2)cc1,-1%,16%
Cc1ccc2nc(SCC(=O)NCc3cccs3)c(C#N)cc2c1,6%,10µM*
CCOC(=O)c1c(NC(=O)CN2C(=O)NC3(CCCCCC3)C2=O)sc(C)c1-c1ccc(C)cc1,-4%,?
SMILES,Cruzain inh Det,Cruzain noTriton
Cc1cc(C)n(-c2nc(C)c(C)c(=O)n2CC(=O)Nc2ccc([N+](=O)[O-])cc2)n1,-4%,-16%
Cc1cccc([C@H]2[C@@H]3C=CCC[C@@H]3C(=O)N2Cc2ccccc2)c1,-2%,-3%
CC(C)(CNC(=O)C1CCCC1)CNC(=O)C1CCCC1,-1%,-6%
O=C(CN1C(=O)/C(=C/c2ccccc2)SC1=S)Nc1ncc(Cc2ccccc2)s1,-2%,4µM*
Fc1ccccc1Cn1c(-c2ccccc2)nc2ccccc21,1%,3%
Cc1ccc(N2CC(NC(=O)CCc3ccccc3)CC2=O)cc1C (stereo not given),0%,-7%
CC(=O)c1ccc(NC(=O)COC(=O)c2c3c(nc4ccccc24)/C(=C\c2cccs2)CCC3)cc1,5%,7.9µM*
CC1=CC2=NC(=O)/C(=C\c3cccn3CCOc3ccc(C)c(C)c3)C(=N)N2O1,-6%,2%
Cc1ccc(-c2nc3c(cnn3-c3ccccc3)c(=O)n2-c2ccc(Cl)cc2)cc1,-3%,-11%
Cc1c2cnn(CC(=O)N3CCCCC3)c(=O)c2c(C)n1Cc1ccc(Cl)cc1,-1%,1%
COc1cc(/C=N/NC(=O)COc2c(C)cc([N+](=O)[O-])cc2C)ccc1OC(=O)c1ccccc1,-5%,25µM*
COc1ccc(CC(=O)Nc2ccc(-c3noc(-c4cccc(OC)c4)n3)cc2)cc1,3%,7.9µM*
Cc1ccccc1C(=O)NC(NC(=S)Nc1ccc(S(N)(=O)=O)cc1)C(Cl)(Cl)Cl (stereo not given),13µM*,-27%
CCOC(=O)C1=C(c2ccccc2)N=c2s/c(=C\c3cccc(O)c3)c(=O)n2C1c1cccs1 (stereo not given),-4%,-4%
Cc1ccccc1NC(=O)c1ccc(N/N=C/c2ccccc2O)c([N+](=O)[O-])c1,0%,10µM*
CCN(CC)S(=O)(=O)c1ccc(N2CCCCC2)c(NC(=O)/C(C#N)=C/c2ccc(OC)cc2)c1,-7%,10µM*
Oc1c(C(c2ccccc2)N2CCC(O)CC2)sc2nc(-c3ccco3)nn12 (stereo not given),0%,-2%
Cc1cnc(Nc2nc3ccccc3o2)nc1C(=O)Nc1cccc(C(F)(F)F)c1,-2%,-6%
CCc1cc2cc3c(cc2nc1SCC(=O)Nc1cc(C)on1)OCO3,-2%,25µM*
O=C(Cn1c(C(=O)N2CCN(C3CCCCC3)CC2)cc2sccc21)c1ccccc1,3%,0%
CCOC(=O)C1=C(N)n2c(s/c(=C\c3cccnc3)c2=O)=C(C(=O)OCC)C1c1cccnc1 (stereo not given),-2%,?
COc1cccc2c1CCC1CC(=O)CC[C@@]21C (stereo not given in full),3%,-3%
Nc1c(-c2nc(-c3ccccc3)no2)nnn1CC(=O)Nc1cccc(F)c1,-26%,32µM*
COc1cc(/C=N/Nc2ccc(Cl)cc2)ccc1OC(=O)c1cccs1,-3%,7.9µM*
Cc1cccc(N2CCN(CCCNC(=O)c3sc4ncccc4c3-n3cccc3)CC2C)c1 (stereo not given),0%,14%
SMILES,Cruzain inh Det,Cruzain noTriton
COc1ccc(NC(=O)c2oc3ccccc3c2NC(=O)Cc2ccc(F)cc2)c(OC)c1,-2%,3%
Cc1cc(C)c2c(c1)/C(=N/NC(=S)Nc1ccc(F)cc1)CCC2,-9%,16µM*
CCOc1ccccc1NC(=O)C1CCN(S(=O)(=O)c2ccc3[nH]c(=O)oc3c2)CC1,-2%,-1%
Cc1cc(C)c(NC(=O)Cn2c(=O)n(Cc3ccc(C(=O)NCc4ccc5c(c4)OCO5)cc3)c(=O)c3ccccc32)c(C)c1,-2%,4%
COC(=O)c1ccc(NC(=O)CCn2cnnn2)c(C)c1,-1%,-6%
CCOc1ccc(NCc2nc3ccccc3n2CCOc2ccc(C)cc2)cc1,-9%,-9%
Cc1ccc(C)c(NC(=O)N2CC=C(c3c[nH]c4ccccc34)CC2)c1,-10%,-16%
CCOC(=O)CSc1nc2sc3c(c2c(=O)n1Cc1ccccc1)CC(C(C)C)OC3 (stereo not given),-2%,-1%
